Screens: PubChem, National Center for Advancing Translational Sciences (NCATS)
Coupling enz – counter-screen for Giardia aldolase inhibitors: coupling enzyme system. activity change, negative = inhibition, % at 58.2 µM, hits read low. coupling enzyme system counterscreen, AmpLite Red fluorescence. hit rate 0.67% among 290,000; in the data active = activity change below about -30%; also: % is scaled to controls: 0 for no effect and ±100 for the full control effect
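Counterscreen of the coupled detection system alone, without aldolase: glyceraldehyde-3-phosphate coupling enzymes plus AmpLite Red readout. Compounds at 57.5 uM final, 10 min RT preincubation, 20 min RT reaction, fluorescence 525/598 nm.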
GALK inhibitor – blocks human galactokinase activity; P51570; Purified GALK, Kinase-Glo residual ATP luminescence; Potency, µM (titrated, usually from 57.5 µM), for inactives: at the highest dose activity change, negative = inhibition, most hits filed as inhibitors; hit rate 0.007% among 270,000; also: potency is read from the fitted curve at half-maximal effect; % is scaled to controls: 0 for no effect and ±100 for the full control effect
Target sequence (P51570 whole entry, looked up): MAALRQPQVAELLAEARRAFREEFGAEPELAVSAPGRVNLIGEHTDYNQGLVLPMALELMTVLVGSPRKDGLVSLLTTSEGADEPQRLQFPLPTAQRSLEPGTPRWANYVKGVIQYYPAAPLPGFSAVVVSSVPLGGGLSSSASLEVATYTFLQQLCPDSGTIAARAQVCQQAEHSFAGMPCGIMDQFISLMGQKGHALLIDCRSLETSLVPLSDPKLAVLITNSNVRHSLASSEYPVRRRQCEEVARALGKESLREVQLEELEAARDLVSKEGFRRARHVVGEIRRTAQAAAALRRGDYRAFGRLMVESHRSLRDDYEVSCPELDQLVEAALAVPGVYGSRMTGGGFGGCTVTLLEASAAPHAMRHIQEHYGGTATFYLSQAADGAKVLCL
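Quantitative HTS: GALK 5 nM, ATP 35 uM, galactose 100 uM, 1 h room temperature, then luciferase-based ATP detection.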
PLK1 PBD block – blocks phosphopeptide binding to human PLK1 polo-box domain | Plk1 PBD binding of FITC phosphopeptide, fluorescence polarization | hit rate 2.8% among 360,000 | Potency, µM, without a hit: max response, negative = inhibition, most hits filed as inhibitors | AID 720504 | P53350; also: potency is read from the fitted curve at half-maximal effect; series mostly up to about 57 µM; % is scaled to controls: 0 for no effect and ±100 for the full control effect; nearly all actives have a fitted effect of over 65% in size
VDR inh – inhibitors of human vitamin D receptor | P11473 | VDR-SRC2-3 peptide fluorescence polarization, 2 h | Potency, µM, without a hit: max response, negative = inhibition, hits mostly inhibitors | hit rate 0.93% among 400,000; also: potency is read from the fitted curve at half-maximal effect; % is scaled to controls: 0 for no effect and ±100 for the full control effect
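Inhibition of the VDR/SRC2-3 peptide interaction is quantified by fluorescence polarization. Compounds (23 nl, pintool) incubate with the reagents for 2 hours at ambient room temperature.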
USP2a inh – USP2a (human) protease inhibition | USP2 core, Ub-CHOP2 coupled fluorogenic reporter, 485/531 | Potency, µM (highest dose often 38.3 µM), for the others: at the highest dose activity change, negative = inhibition, actives largely listed as inhibitors | O75604 | AID 463254 | hit rate 0.01% among 330,000;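 also: potency is read from the fitted curve at half-maximal effect; plate controls were DMSO wells for no effect and full inhibition by NEM control for full effect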
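Deubiquitinase activity read as fluorescence (485/531 nm) after Ub-CHOP2 cleavage activates the enterokinase reporter on its substrate; USP2 core 10nM, Ub-CHOP2 and substrate 25nM each, 30min compound preincubation then 60min RT; data normalized to NEM, curves fitted.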
USP1-UAF1 inh – inhibitors of human USP1/UAF1 deubiquitinase; O94782; recombinant USP1/UAF1, Ub-Rhodamine cleavage fluorescence; Potency, µM (titrated, usually from 57.1 µM), for inactives: at the highest dose activity change, negative = inhibition, hits mostly inhibitors; hit rate 0.23% among 390,000; also: potency is read from the fitted curve at half-maximal effect; % is scaled to controls: 0 for no effect and ±100 for the full control effect; nearly all actives have a fitted effect of over 60% in size
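1 nM enzyme complex + cpd, 15 min RT; start with Ub-Rho 150nM final; kinetic fluorescence ex 480/em 540, 6 reads q60 s. Buffer 50mM HEPES pH 7.8, 0.5mM EDTA, 0.1 mg/ml BSA, 1mM TCEP, 0.01% Tween-20.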
USP1-UAF1 confirm – USP1-UAF1 deubiquitinase inhibition validated | shares compounds with VDR inh | Ub-Rhodamine cleavage, fluorescence kinetic read | Potency, µM (doses to about 56.8 µM), for inactives: top-dose activity change, negative = inhibition, usual class: inhibitors | hit rate 50% among 50 | AID 540327
VDR confirm – inhibits human vitamin D receptor, primary hit validation; VDR-coactivator inhibition assay, qHTS confirmation; shares compounds with VDR inh; hit rate 89% among 840; Potency, µM, hits mostly inhibitors; also: potency is read from the fitted curve at half-maximal effect
VDR FP – confirmation of human VDR-coactivator binding inhibitors, fluorescein label; shares compounds with VDR inh; hit rate 48% among 840; AID 602200; VDR-coactivator binding, fluorescein fluorescence polarization; Potency, µM (highest dose often 57.1 µM), without a hit: at the top dose activity change, negative = inhibition, most hits filed as inhibitors; also: potency is read from the fitted curve at half-maximal effect
VDR bla reporter – inhibits human VDR in beta-lactamase reporter cells; shares compounds with VDR inh; VDR beta-lactamase reporter cells, FRET ratio; cells co-treated with VDR agonist LG190178; Potency, µM (series often up to 46.1 µM), for the others: at the highest dose activity change, negative = inhibition, hits mostly inhibitors; hit rate 23% among 840; AID 602202; also: potency is read from the fitted curve at half-maximal effect; % is scaled to controls: 0 for no effect and ±100 for the full control effect
VDR viability – counter-screen for vitamin D receptor inhibitors: cytotoxicity; Potency, µM (doses to about 48.3 µM), for inactives: at the top dose activity change, negative = cytotoxicity, usual class: cytotoxic; hit rate 18% among 840; shares compounds with VDR inh; cytotoxicity counter-screen, cell viability, qHTS; AID 602204;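 also: potency is read from the fitted curve at half-maximal effect; plate controls were DMSO for no effect and high-concentration cycloheximide for full effect; nearly all actives have a fitted effect of over 75% in size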
* marks the source's active call; other numbers are inactive results; ? = inconclusive; / = no result given; ! = a repeat was not active. Compounds with a hit are over-represented: about 3.2% of the library has one in this group of screens. Unless noted, calls follow the shape of the dose curve; as a rule, active = well fitted curve in the direction sought with a large enough effect; inconclusive = small, poorly fitted or top-dose-only effect, or another doubt; inactive = no such curve, though single readings can be large; an effect the other way counts as inactive or inconclusive.

SMILES	Coupling enz	GALK inhibitor	PLK1 PBD block	VDR inh	USP2a inh	USP1-UAF1 inh	VDR confirm	VDR FP	VDR bla reporter	VDR viability	others
O=C(Nc1ccc(F)cc1F)c1cncc(Br)c1	2	9%	-2%	12%	4%	-16%	/	/	/	/
CCCC(=O)OCCNc1cc(Sc2nc3ccccc3[nH]2)c2nonc2c1[N+](=O)[O-]	-13	1%	1.9µM*	20µM*	4%	-9%	8.4*	?	?	23µM*
CCCOc1cccc(C2/C(=C(/O)c3ccc4c(c3)CC(C)O4)C(=O)C(=O)N2CCN2CCOCC2)c1 (stereo unspecified)	0	1%	-8%	-1%	0%	-1%	/	/	/	/
O=C1/C(=C/c2cccnc2)CCC/C1=C\c1cccnc1	6	/	-13%	50µM*	0%	-15%	13*	20µM*	5.8µM*	15µM*
Cn1c(C(=O)N2CCN(c3cccc(C(F)(F)F)c3)CC2)cc2sccc21	-3	-3%	0%	5%	-2%	-24%	/	/	/	/
Cc1onc(-c2ccccc2)c1C(=O)Nc1nnc(COc2ccc(Cl)cc2)s1	-1	-4%	1.3µM*	20µM*	-5%	-15%	6.7*	?	-5%	-18%
CC(C)Oc1ccc(C(=O)NC2=NCCS2)cc1	8	0%	27µM*	79µM*	1%	-17%	24*	?	15%	25%
COc1ccc(C)c2sc(=NC(=O)c3ccc(C(C)=O)cc3)n(C)c12	-1	1%	-4%	5%	-1%	-12%	/	/	/	/
Cc1ccc(C(=O)/C=C/C(=O)O)cc1	6	-1%	?	14µM*	3%	1%	7.5*	10µM*	20%	?
NC(=S)Nc1cc(Cl)ccc1Cl	-2	3%	-11%	-26%	0%	-24%	/	/	/	/
CCOC(=O)C1C(=O)NC(SCC(=O)Nc2nccs2)=C(C#N)C1c1ccccc1OCC (stereo unspecified)	5	-1%	2.7µM*	35µM*	0%	?	12*	?	16%	?
O=C(Cc1ccc2ccccc2c1)Nc1ccccc1Br	-1	-3%	-4%	-4%	-1%	-33%	/	/	/	/
CCOC(=O)C1CCN(C(=O)CN2C(=O)c3ccccc3S2(=O)=O)CC1	/	/	-3%	-5%	-1%	-8%	/	/	/	/
c1ccc(C(CN2CCOCC2)c2ccccc2)cc1	-1	-1%	-11%	-5%	0%	-13%	/	/	/	/
COc1ccc(CNC(=O)c2cnn(-c3ccc(C)cc3)c2C2CCN(C(=O)OC(C)(C)C)CC2)cc1	/	/	/	3%	/	-15%	/	/	/	/
O=C(/C=C/c1ccc(Br)cc1)c1ccc(NC2=NCCCS2)cc1	-11	0%	-11%	22µM*	-2%	-14%	15*	10µM*	?	18µM*
Cc1cc(=O)n2nc(N3CCCC(C(=O)NCc4ccco4)C3)sc2n1 (stereo unspecified)	0	0%	-3%	-1%	3%	-8%	/	/	/	/
CCCOc1ccc(/C=C2/C(=O)ON=C2C)cc1Cl	-2	-1%	1.1µM*	18µM*	-1%	-27%	7.5*	?	-12%	-37%
COC(=O)[C@H](CCSC)NC(=O)c1cc2c(cn1)[nH]c1ccccc12	0	-4%	3µM*	25µM*	1%	-24%	7.5*	?	5%	30%
O=C(Oc1ccccc1/C=C\C(=O)c1cc2ccccc2o1)c1cccc(F)c1	-4	-4%	-13%	28µM*	1%	-17%	11*	?	?	?
CCN(CC)S(=O)(=O)c1ccc(O)c(NS(=O)(=O)c2ccccc2F)c1	7	-3%	24µM*	79µM*	-1%	-12%	17*	-20%	2%	11%
CCN1c2ccccc2-c2nc(SCC(=O)Nc3cccc(C(F)(F)F)c3)ncc2S1(=O)=O	/	/	/	6%	/	?	/	/	/	/
c1cc(NC2CC2)nc(-c2ccoc2)n1	-4	/	/	?	/	/	/	/	/	/
CCc1cc2c(=O)[nH]c(-c3ccccn3)nc2s1	-16	3%	-25%	-22%	0%	-17%	/	/	/	/
CCS(=O)(=O)c1ncc(Cl)c(C(=O)N2CCN(c3cccc(Cl)c3)CC2)n1	/	/	/	8.9µM*	/	?	2.8*	2.8µM*	2.9µM*	9.5µM*
SMILES	Coupling enz	GALK inhibitor	PLK1 PBD block	VDR inh	USP2a inh	USP1-UAF1 inh	VDR confirm	VDR FP	VDR bla reporter	VDR viability	others
O=C(CCS(=O)(=O)c1nc(-c2cccs2)cc(C(F)(F)F)n1)Nc1cc(Br)ccc1O	/	/	/	11µM*	/	-4%	3.2*	3.5µM*	-1%	?
C=CCSc1nc2sc3c(c2c(=O)n1CC)CCc1ccccc1-3	-1	-2%	3µM*	25µM*	-6%	-20%	2.7*	?	32%	-3%
COc1cccc(/C=C2\C(=O)N(c3cccc(C)c3)C(=O)c3ccccc32)c1	-29	1%	2.7µM*	?	0%	?	7.9*	3.2µM*	-12%	7%
CCOC(=O)/C(C#N)=C1\C(=O)N(Cc2ccccc2)c2ccccc21	-26	0%	3.4µM*	28µM*	-6%	-23%	6.7*	?	9%	11%
O=C(Nc1cccc(Cl)c1)N1CCN(Cc2ccccc2)CC1	1	0%	-4%	-12%	2%	-5%	/	/	/	/
c1ccc(CCc2nn3c(Cn4cnc5ccccc54)nnc3s2)cc1	2	1%	6.7µM*	?	0%	-15%	22*	20µM*	-3%	-9%
O=C(COC(=O)c1cc([N+](=O)[O-])ccc1Cl)NCCc1ccccc1	/	/	3%	2%	2%	-10%	/	/	/	/
CCOC(=O)c1c(C)nsc1NC(=O)c1ccco1	1	0%	-2%	15%	0%	-10%	/	/	/	/
